Results reported in PubChem BioAssay AID1159580 (chemical genetic matrix, 2015).
Among all 5,500 compounds or so, about 2,000 (36%) were called active. Inconclusive results (about 18%) are left out. No stated cut-off is given here; in the data, active means normalized growth mostly below about 0.91 (no sharp cut-off); inconclusive means no clear call, values can overlap the other calls; inactive means mostly above about 0.92. The list shows a part of the results.

Assay: chemical genetic growth profiling, strain panel (AID 1159580);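 further: tested at 20 µM; growth read once vehicle control cultures reached saturation at 30 °C; 1 = growth at the plate median or of vehicle wells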
Conditions: growth OD

Measured: normalized growth

CCCCN(CC)c1c([N+](=O)[O-])cc(C(F)(F)F)cc1[N+](=O)[O-]
inactive: S. cerevisiae deletion strains, locus YJR075W, strain HOC1, stronger effect = lower value 1 | S. cerevisiae deletion strains, locus YKL009W, strain mrt4, stronger effect = lower value 1.04 | S. cerevisiae deletion strains, locus YKL068W, stronger effect = lower value 1.01 | S. cerevisiae deletion strains, locus YKL085W, strain MDH1 (second series), stronger effect = lower value 1.01 | S. cerevisiae deletion strains, locus YKL085W, strain MDH1, stronger effect = lower value 1.01 | S. cerevisiae deletion strains, locus YKL160W, strain elf1, stronger effect = lower value 1.02 | S. cerevisiae deletion strains, locus YKL190W, strain CNB1, stronger effect = lower value 1.02 | S. cerevisiae deletion strains, locus YKR001C, strain vps1, stronger effect = lower value 1.04 | S. cerevisiae deletion strains, locus YKR026C, strain gcn3, stronger effect = lower value 1.02 | S. cerevisiae deletion strains, locus YKR091W, strain srl3, stronger effect = lower value 1.01 | S. cerevisiae deletion strains, locus YLL001W, strain dnm1, stronger effect = lower value 1.01 | S. cerevisiae deletion strains, locus YLL026W, stronger effect = lower value 1 | S. cerevisiae deletion strains, locus YLL041C, strain sdh2, stronger effect = lower value 1.01 | S. cerevisiae deletion strains, locus YLR027C, strain aat2, stronger effect = lower value 0.996 | S. cerevisiae deletion strains, locus YLR039C, strain RIC1, stronger effect = lower value 1.02 | S. cerevisiae deletion strains, locus YLR058C, strain SHM2, stronger effect = lower value 1.01 | S. cerevisiae deletion strains, locus YLR102C, strain apc9, stronger effect = lower value 1.01 | S. cerevisiae deletion strains, locus YLR113W, strain HOG1, stronger effect = lower value 0.973 | S. cerevisiae deletion strains, locus YLR221C, strain rsa3, stronger effect = lower value 1 | S. cerevisiae deletion strains, locus YLR258W, strain gsy2, stronger effect = lower value 1.01 | S. cerevisiae deletion strains, locus YLR262C, strain YPT6 (second series), stronger effect = lower value 0.995 | S. cerevisiae deletion strains, locus YLR262C, strain YPT6, stronger effect = lower value 1.02 | S. cerevisiae deletion strains, locus YLR268W, strain sec22, stronger effect = lower value 1.02 | S. cerevisiae deletion strains, locus YLR320W, strain mms22, stronger effect = lower value 1.02 | S. cerevisiae deletion strains, locus YLR330W, strain CHS5, stronger effect = lower value 1.01 | S. cerevisiae deletion strains, locus YLR342W, strain FKS1 (second series), stronger effect = lower value 1.08 | S. cerevisiae deletion strains, locus YLR342W, strain FKS1, stronger effect = lower value 1 | S. cerevisiae deletion strains, locus YLR357W, strain rsc2, stronger effect = lower value 1.03 | S. cerevisiae deletion strains, locus YLR370C, strain arc18, stronger effect = lower value 1.01 | S. cerevisiae deletion strains, locus YLR371W, strain rom2, stronger effect = lower value 1.01 | S. cerevisiae deletion strains, locus YLR384C, strain iki3, stronger effect = lower value 1 | S. cerevisiae deletion strains, locus YLR418C, strain cdc73, stronger effect = lower value 1 | S. cerevisiae deletion strains, locus YML016C, strain PPZ1, stronger effect = lower value 1.01 | S. cerevisiae deletion strains, locus YML032C, strain rad52, stronger effect = lower value 1.02 | S. cerevisiae deletion strains, locus YML120C, strain ndi1, stronger effect = lower value 1.03 | S. cerevisiae deletion strains, locus YML124C, strain tub3, stronger effect = lower value 1.01 | S. cerevisiae deletion strains, locus YMR058W, strain fet3, stronger effect = lower value 1.02 | S. cerevisiae deletion strains, locus YMR078C, strain ctf18, stronger effect = lower value 1.01 | S. cerevisiae deletion strains, locus YMR125W, strain sto1, stronger effect = lower value 1.01 | S. cerevisiae deletion strains, locus YMR129W, stronger effect = lower value 1.02 | S. cerevisiae deletion strains, locus YMR205C, strain PFK2, stronger effect = lower value 1 | S. cerevisiae deletion strains, locus YMR223W, strain ubp8, stronger effect = lower value 1.02 | S. cerevisiae deletion strains, locus YMR231W, strain pep5, stronger effect = lower value 0.997 | S. cerevisiae deletion strains, locus YMR263W, strain SAP30, stronger effect = lower value 1.02 | S. cerevisiae deletion strains, locus YMR307W, strain GAS1, stronger effect = lower value 0.998 | S. cerevisiae deletion strains, locus YNL067W, strain RPL9B, stronger effect = lower value 1.01 | S. cerevisiae deletion strains, locus YNL071W, strain lat1, stronger effect = lower value 1.02 | S. cerevisiae deletion strains, locus YNL128W, strain TEP1, stronger effect = lower value 1.02 | S. cerevisiae deletion strains, locus YNL153C, strain GIM3, stronger effect = lower value 1.01 | S. cerevisiae deletion strains, locus YNL183C, strain NPR1, stronger effect = lower value 0.999 | S. cerevisiae deletion strains, locus YNL209W, strain ssb2, stronger effect = lower value 1.01 | S. cerevisiae deletion strains, locus YNL233W, strain BNI4, stronger effect = lower value 1.01 | S. cerevisiae deletion strains, locus YNL248C, strain rpa49, stronger effect = lower value 1.02 | S. cerevisiae deletion strains, locus YNL250W, strain rad50, stronger effect = lower value 1 | S. cerevisiae deletion strains, locus YNL271C, strain bni1, stronger effect = lower value 1.01 | S. cerevisiae deletion strains, locus YNL298W, strain CLA4, stronger effect = lower value 1.01 | S. cerevisiae deletion strains, locus YNL307C, strain MCK1, stronger effect = lower value 1.02 | S. cerevisiae deletion strains, locus YNL322C, strain KRE1 (second series), stronger effect = lower value 1.01 | S. cerevisiae deletion strains, locus YNL322C, strain KRE1, stronger effect = lower value 1.01 | S. cerevisiae deletion strains, locus YNR049C, strain mso1, stronger effect = lower value 1.01 | S. cerevisiae deletion strains, locus YNR052C, strain pop2, stronger effect = lower value 1.02 | S. cerevisiae deletion strains, locus YOL006C, strain TOP1, stronger effect = lower value 1.01 | S. cerevisiae deletion strains, locus YOL012C, strain htz1 0.93 | S. cerevisiae deletion strains, locus YOL147C, strain pex11, stronger effect = lower value 1.01 | S. cerevisiae deletion strains, locus YOR001W, strain rrp6, stronger effect = lower value 1.03 | S. cerevisiae deletion strains, locus YOR061W, strain CKA2, stronger effect = lower value 1.01 | S. cerevisiae deletion strains, locus YOR069W, strain VPS5, stronger effect = lower value 1.01 | S. cerevisiae deletion strains, locus YOR070C, strain gyp1, stronger effect = lower value 1.02 | S. cerevisiae deletion strains, locus YOR080W, strain dia2, stronger effect = lower value 1 | S. cerevisiae deletion strains, locus YOR083W, strain WHI5, stronger effect = lower value 1.02 | S. cerevisiae deletion strains, locus YOR106W, strain vam3, stronger effect = lower value 0.994 | S. cerevisiae deletion strains, locus YOR136W, strain idh2, stronger effect = lower value 1.01 | S. cerevisiae deletion strains, locus YOR144C, strain elg1, stronger effect = lower value 1.01 | S. cerevisiae deletion strains, locus YOR184W, strain ser1, stronger effect = lower value 1.03 | S. cerevisiae deletion strains, locus YOR231W, strain MKK1, stronger effect = lower value 1.06 | S. cerevisiae deletion strains, locus YOR265W, strain rbl2, stronger effect = lower value 1.03 | S. cerevisiae deletion strains, locus YOR270C, strain vph1, stronger effect = lower value 1.06 | S. cerevisiae deletion strains, locus YOR290C, strain snf2, stronger effect = lower value 1.04 | S. cerevisiae deletion strains, locus YOR316C, strain cot1, stronger effect = lower value 1.01 | S. cerevisiae deletion strains, locus YPL051W, strain arl3, stronger effect = lower value 1 | S. cerevisiae deletion strains, locus YPL055C, strain LGE1, stronger effect = lower value 1.01 | S. cerevisiae deletion strains, locus YPL078C, strain atp4, stronger effect = lower value 1.02 | S. cerevisiae deletion strains, locus YPL106C, strain sse1, stronger effect = lower value 1.03 | S. cerevisiae deletion strains, locus YPL240C, strain hsp82, stronger effect = lower value 1.01 | S. cerevisiae deletion strains, locus YPL241C, strain CIN2, stronger effect = lower value 1.01 | S. cerevisiae deletion strains, locus YPL256C, strain CLN2, stronger effect = lower value 1.05 | S. cerevisiae deletion strains, locus YPR119W, strain clb2, stronger effect = lower value 1.01 | S. cerevisiae deletion strains, locus YPR141C, strain kar3, stronger effect = lower value 1.01 | S. cerevisiae deletion strains, locus YPR163C, strain tif3, stronger effect = lower value 1.01 | S. cerevisiae deletion strains, locus YPR167C, strain met16, stronger effect = lower value 1.02 | S. cerevisiae deletion strains, strain wtn01, stronger effect = lower value 1.01 | S. cerevisiae strains, strain wild type, stronger effect = lower value 1.01
